Screens as filed in PubChem BioAssay.
HCMV inh: human cytomegalovirus inhibition. HFF cells, HCMV-luciferase reporter, 72 h; active compounds read low. activity change, negative = inhibition, % at 57.5 µM. 4.5% of 410,000 active; in the data active = activity change below about -60%; inconclusive = no clear call, values can overlap the other calls; inactive = above about -39%
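Luciferase read-out from HCMV-luciferase-infected HFFs (MOI 1 PFU/cell) 72 h post infection at 37C; compounds added after 16 h cell attachment; activity normalized between buffer-only basal and Salinomycin (10uM) inhibitor controls.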
LASV entry inh: Lassa virus entry inhibition. Lassa virus pseudotype entry inhibition, cell reporter. Potency, µM (titrated, usually from 37.9 µM), for inactives: top-dose activity change, negative = inhibition, hits mostly inhibitors. 1.2% of 300,000 active; calls by dose curve; tested in HEK293 cells; note: potency is the fitted concentration of half-maximal effect; nearly all actives have a fitted effect of over 50% in size
FMDV antiviral: antivirals against foot and mouth disease virus; FMDV antiviral cell-based qHTS; Potency, µM (titrated, usually from 57.9 µM), for inactives: at the top dose activity change, negative = inhibition, usual class: inhibitors; 1.2% of 410,000 active; calls by dose curve; tested in HEK293T cells; note: read-out not given here; potency is the fitted concentration of half-maximal effect; nearly all actives have a fitted effect of over 45% in size
MARV entry inh: blocks Marburg virus binding to or entry into cells; 1.8% of 300,000 active; AID 540276; Potency, µM (doses to about 37.8 µM), for inactives: at the highest dose activity change, negative = inhibition, usual class: inhibitors; Marburg virus pseudotyped entry inhibition, cell reporter; calls by dose curve; tested in HEK293 cells; note: potency is the fitted concentration of half-maximal effect
* marks the source's active call; other numbers are inactive results; ? = inconclusive; . = no result given; + = active, no number; [ ] = remark or other dose. The list is not random: actives were taken first. Their share in the collection is about 6.2%. % is set by controls: 0 for no effect and ±100 for the full control effect.

SMILES	HCMV inh	LASV entry inh	FMDV antiviral	MARV entry inh
CN(C(=O)CCCN1C(=O)c2cccc3cccc(c23)C1=O)c1ccccc1	-62*	-11%	?	-9%[46.1 µM]
O=C(NNC(=O)c1ccccc1Cl)c1ccccc1Cl	73	3%	48%	28%[46.1 µM]
COc1ccc(NC(=O)C2CCCN(S(=O)(=O)c3ccc4c(c3)CCCN4C(C)=O)C2)cc1 (configuration not stated)	0	?	-12%	20%[46.1 µM]
CCCCn1c(SCC(=O)N2CCC(C)CC2)nc2cc(S(N)(=O)=O)ccc21	42	8%	-5%	6%
CC(=O)Nc1ccc(Nc2nc(C)cc(C)n2)cc1	13	7%	15%	13%
O=C(CN1CCCC1)Nc1ccc(-c2nc3cc(NC(=O)CN4CCCC4)ccc3o2)cc1	-100*	?	38%	?
CCC(c1nnnn1C(C)(C)C)N1CCN(c2cc(Cl)ccc2C)CC1 (configuration not stated)	-15	13µM*	-1%	10µM*
Cc1ccc(C2C3=C(NCCN=C3c3ccccc3)C(=O)N2c2ccccc2)cc1 (configuration not stated)	-24	?	.	10µM*
Cc1cccc(NC(=O)c2ccc(F)c(S(=O)(=O)N3CCN(c4ccc(F)cc4)CC3)c2)c1	-73*	?	?	.
O=C(CCc1ccccc1)Nc1ccc(NC(=O)c2ccco2)cc1	-24	?	.	23%
Cc1nc(Sc2ccc(Cl)cc2)c(C#N)c(C)c1[N+](=O)[O-]	-75*	0%	?	0%[14.2 µM]
COc1ccc(N2CC(C(=O)Nc3nnc(SCc4cccnc4)s3)CC2=O)cc1 (configuration not stated)	?	2%	-11%	18%
Cc1nc(NC(=O)CSc2nnc3ccccn23)c(Cl)cc1Cl	-34	15%	35%	0%
O=C1C(C=Nc2ccc(F)cc2)=C(O)c2ccccc21	13	?	-52%	9%[46.1 µM]
Cc1nc(-c2cccc(S(=O)(=O)N3CCC(C(=O)NCc4ccccc4Cl)CC3)c2)no1	-9	6%[46.1 µM]	0%	.
COc1ccccc1Cn1c(=S)[nH]c2cc(C(=O)N3CCCC3)ccc2c1=O	12	.	-13%	.
Cc1nc2ccc(Br)cn2c(=O)c1Cl	-33	-5%	4µM*	-3%
O=C(Nc1ccc(O)cc1)c1ccccc1OCc1ccccc1	-77*	.	-29%	.
Cc1ccc(C(=O)/C=C/c2cc(C#N)n(C)c2C)cc1	-85*	1%	-25%	-5%[46.1 µM]
CC(C)(C)NC(=O)CN(Cc1cccs1)C(=O)c1csnn1	-20	4%	20%	4%
CC1CC(C)CN(c2nc(NCc3ccco3)nc(N)c2[N+](=O)[O-])C1 (configuration not stated)	-67*	?	?	-10%
O=C(CN1CCN(c2ccccc2F)CC1)c1c[nH]c2ccc(F)cc12	-24	?	-17%	12µM*
Cc1ccccc1NCC(=O)N=Nc1c(O)[nH]c2ccc([N+](=O)[O-])cc12	-83*	.	-25%	.
CCCCn1c(Cc2ccccc2)n[nH]c1=S	?	1%	-19%	1%
CC(O)c1cccc(NC(=O)C2CCCCC2)c1 (configuration not stated)	-39	.	10%	.
SMILES	HCMV inh	LASV entry inh	FMDV antiviral	MARV entry inh
COc1ccc(C2CC(=O)c3cnc(Nc4cc(C)cc(C)c4)nc3C2)cc1 (configuration not stated)	-14	0.46µM*	0%	-11%
Cc1ccc(NC(=O)c2cc(C)n(-c3cccc(C)c3)c2C)cc1	-5	10µM*	10%	6.5µM*
CC(C)CC(=O)NS(=O)(=O)c1ccc(NC(=O)c2ccco2)cc1	.	-13%	-11%	10%[46.1 µM]
Oc1cccc2c(NC(=S)Nc3ccc(SC(F)F)cc3)cccc12	40	-12%	13µM*	-30%
COc1cccc(N2CCN(C(=O)c3oc4ccccc4c3NC(=O)CCc3cc(OC)no3)CC2)c1	-61*	-29%[46.1 µM]	42%	-20%[46.1 µM]
N#Cc1c(N2CCOCC2)nc(N)c2c(N)nc3c(c12)CC(CCl)O3 (configuration not stated)	-3	-3%	-20%	18%[46.1 µM]
Cc1cccc(NC(=O)CSc2ccc(-c3ccccn3)nn2)c1	-105*	-9%[46.1 µM]	-1%	.
CCCOc1ccc(/C=C2/C(=O)ON=C2C)cc1Cl	15	.	0%	.
FC(F)Sc1ccc(NC(=S)N2CCN(c3ccccn3)CC2)cc1	-2	.	-8%	?
Cc1c(/C=N/NC(=O)c2sc3ccccc3c2Cl)cnn1C	0	-22%	48%	-32%
CCOC(=O)N1CC(C)N(CC(O)CN2CCOCC2)CC1C (configuration not stated)	-88*	7%[46.1 µM]	0%	4%[46.1 µM]
CCOc1ccccc1CN1CCc2nc(Nc3ccccc3)ncc2C1	-2	16%[46.1 µM]	-18%	.
COc1ccc(CNCC(O)COc2ccc(C(C)(C)c3ccccc3)cc2)cc1 (configuration not stated)	?	?	-27%	?
CCn1nc(C(=O)Nc2cc(Cl)ccc2-n2cncn2)c2ccccc2c1=O	-7	-11%[46.1 µM]	-10%	3%
S=C(NCCc1ccccn1)Nc1ccc(Cl)cc1	-78*	9%	91%	?
COc1ccc(-c2cn(Cc3ccc4ccccc4c3)nn2)cc1	32	.	29%	.
CCN(CC)S(=O)(=O)c1ccc(C(=O)N(c2ccccc2)C2C=CS(=O)(=O)C2)cc1 (configuration not stated)	4	-2%[46.1 µM]	-11%	0%[46.1 µM]
O=C(/C=C/Nc1ccc(F)cc1)c1cccs1	17	?	13µM*	11µM*
COc1cccc(C(=O)Nc2cccc(S(=O)(=O)NC3=NCCC3)c2)c1	-2	.	19%	.
Cc1cc(NC(CC(C)C)C(=O)O)nc(Cc2ccccc2)n1 (configuration not stated)	36	1%	-4%	22%
CN1CCC(NCCC(c2ccc(F)cc2)c2ccc(Cl)cc2)CC1 (configuration not stated)	-97*	?	-7%	?
COc1ccc(Sc2nnc(Cc3ccccc3)c3ccccc23)cc1	-89*	-32%[14.3 µM]	?	?
CC(C)C(=O)Nc1cccc(S(=O)(=O)c2cccc(NC(=O)C(C)C)c2)c1	-25	0.63µM*	0%	?
COC(=O)C[C@H](NC(=O)Cn1cnc2c(NCc3ccccc3)ncnc21)C(=O)OC	39	.	-24%	.
CCc1c(C)nc(SCC(=O)CC(=O)OC(C)C)c(C#N)c1C	-4	11%	7%	0%
SMILES	HCMV inh	LASV entry inh	FMDV antiviral	MARV entry inh
COC(=O)c1cc(Nc2nc3ccccc3nc2NS(=O)(=O)c2ccc(C)cc2)ccc1Cl	-106*	10%[46.1 µM]	-4%	?
COc1ccc(Br)cc1CN(C)C(C)C(=O)Nc1cc([N+](=O)[O-])ccc1OC (configuration not stated)	25	-2%	-30%	14µM*
O=C(Nc1ccc(Br)cc1)N1CCCC(O)C1 (configuration not stated)	-4	.	42%	8%[46.1 µM]
COc1ccc(S(=O)(=O)Nc2ccc(CC#N)cc2)cc1	-21	7%	39%	-28%[46.1 µM]
COc1ccc(NC(=O)CCCS(=O)(=O)c2nc(-c3ccc(OC)c(OC)c3)cc(C(F)(F)F)n2)cc1OC	-100*	?	32µM*	?
CC(C)CNC(=O)c1cc2nc3c(c(C(F)(F)F)n2n1)CCc1ccccc1-3	-67*	1%	4%	9%
